In all, about 48,000 compounds went through this assay and about 13,000 (27%) showed an effect of 50% or more. The list shows a part of the results.

This assay has as its system Wolbachia pipientis. In words: Anti-Wolbachia Cell-Based Screen. To be noted: 5 µM. Type of assay: functional. The arrangement: scale not given: in the data most compounds retested in dose-response had high values.
In the case of `COc1ccccc1CN1CC[C@H](c2nnc(-c3cncn3C)o2)C1`, the “Percent Effect” value is -5.308%.
The figure for `CC(C)N(C)C(=O)C1=NOC2(CCN(C(=O)c3ccc(Cl)cc3)C2)C1` (stereo not given) is -15.34%; for `CCN(C(=O)c1c(Cl)cnn1CC)C(C)C(N)=O` (stereo not given) it is -13.9%; for `CS(=O)(=O)NC1CCCN(C(=O)NCc2cc[nH]n2)C1` (stereo not given) it is -1.074%.
Regarding `COc1cc(CNC2CCCN(c3ncccn3)C2)cc2c1OCO2` (stereo not given), the “Percent Effect” value is -8.887%.
In the case of `CN(Cc1nc(-c2ccccc2)c[nH]1)C(=O)NCC(=O)NC(C)(C)C` it was -12.98%; in that of `CN(CCn1nc2ccccn2c1=O)CC(=O)N(C)C1CCCCC1`, 82.2%.
In the case of `CCCNC(=O)Cn1c(-n2nc(C)cc2C)nc(CCC)cc1=O` it was 109.3%; in that of `Cc1nn(C)c(C)c1C1CCCN1C(=O)c1ccc2c(c1)OCCO2` (stereo not given), 107.2%.
In the case of `COc1cccc2c1OCC(NCc1cnn(-c3ccccc3F)c1)C2` (stereo not given) it was -11.75%; in that of `Cn1cc(C(=O)N2CC[C@@]3(O)CCN(C(=O)C4CCC4)C[C@H]3C2)cn1`, -11.15%; in that of `Cc1noc(NCc2cn(C)nc2-c2cccnc2)n1`, 76.51%.
`CCc1nnc(CN(C)Cc2cccc(C(=O)Nc3ccnn3C)c2)o1`: the “Percent Effect” value is on record as -8.218%.
In the case of `COc1c(CNCc2cccnc2N2CCCCC2)c(C)nn1C` it was 105.9%; in that of `NC(=O)C1Cn2ccnc2C2(CCN(C(=O)c3ccncc3)CC2)O1` (stereo not given), 116.6%.
In the case of `CN(CC(=O)NC(C)(C)C)Cc1nc(-c2ccccc2)c[nH]1` it was -12.75%; in that of `CN1CCN(Cc2cn3c(n2)CN(C(=O)c2cccn2C)CC3)CC1.O=C(O)C(F)(F)F.O=C(O)C(F)(F)F`, 2.395%; in that of `CC(=O)N[C@@H]1CN(C(=O)c2ccc[nH]2)C[C@H]1c1ccc(C)o1`, -8.166%.
For the compound `CCn1cc2c(n1)CN(Cc1ccc(C)o1)CC2COCC1CC1.O=C(O)C(F)(F)F` (stereo not given), the “Percent Effect” value is reported as 26.1%.
`O=C(Nc1cccnc1)[C@H]1C[C@H]2OCC[C@H]2N(C(=O)c2ccsc2)C1.O=C(O)C(F)(F)F`: the “Percent Effect” value came out at -10.81%.
In the case of `Cc1nc(C2CCCN2CC(=O)NCCc2ccsc2)no1` (stereo not given) it was -6.143%; in that of `CCCc1n[nH]c(C2CN(CCNS(=O)(=O)CC)CCO2)n1` (stereo not given), 14.03%; in that of `O=C(NCCc1ccc2c(c1)OCO2)C1CCCN(Cc2ccco2)C1` (stereo not given), -5.327%.
In the case of `O=C(O)C(=O)O.c1csc(CN2CC(c3nc(-c4cnccn4)no3)C2)c1` it was 14.88%; in that of `CCOc1ncccc1C(=O)NCCN(CC)C1CC1`, -2.077%; in that of `CS(=O)(=O)Cc1ccc(Cl)cc1NCc1cccc(F)c1F`, -9.935%.
The figure for `CCNC(=O)c1nnn(Cc2ccccc2)c1OC` is 0.7251%.
For `Cc1cccc(N2CCN(Cc3nc(CC4CC4)no3)CC2)n1`, the “Percent Effect” value stood at -32.1%.
For `Cc1nn(C)c(Cl)c1C1CCCN1C(=O)c1csnn1` (stereo not given), the “Percent Effect” value worked out at 106%.
Take `Cc1cc(-n2cccn2)ccc1CN1CCOCC(CN(C)C)C1` (stereo not given): the “Percent Effect” value is -16.76%.
In the case of `CCc1ccc(CN2CC[C@H]3C[C@H](c4nnc(C)[nH]4)O[C@@H]3C2)o1.O=C(O)C(F)(F)F` it was -6.047%; in that of `CN(C)c1nc2c(c(=O)[nH]1)CCN(C(=O)c1ccc(=O)[nH]c1)C2`, -0.009534%.
In the case of `CCOc1ccc(S(=O)(=O)NC(=O)CCC2CCCO2)cc1` (stereo not given) it was 0.3257%.
For `CNc1cncc(C2CCCN2C(=O)Cn2ccnc2C)n1` (stereo not given), the “Percent Effect” value is 100.6%.
In the case of `Cn1cc(C#N)cc1C(=O)Nc1ccc(CN2CCOCC2)cn1` it was -7.398%.
The figure for `Cc1cccc(NC(=O)c2ccc(OCc3nnnn3C)cc2)n1` is 107.3%.
On to `Cc1nnc2n1CCN(C(=O)c1cc(Cl)c[nH]1)C2`, for which the “Percent Effect” value is on record as -1.056%.
The figure for `CSCC(C)N(C)C(=O)CN1CCN(c2ccccn2)CC1` (stereo not given) is -3.468%; for `N#Cc1cccnc1N1CCCN(CC(=O)N2CCNC(=O)C2)CC1` it is -3.438%; for `O=C(c1cnc(C2CC2)nc1)N1CCCC(c2nccs2)C1` (stereo not given) it is 70.5%.
In the case of `COc1ccc(S(=O)(=O)NC(=O)COC2CCCCC2)cc1` it was 100.4%; in that of `Cn1ncc2c1C(COCC1CC1)CN(S(C)(=O)=O)C2` (stereo not given), 3.209%; in that of `Cc1nc(CN(Cc2ccccc2)C2CCS(=O)(=O)C2)oc1C` (stereo not given), 1.056%.
In the case of `CCn1cncc1CN(Cc1ccc(OC)cc1OC)CC1CCCO1.O=C(O)CC(O)(CC(=O)O)C(=O)O` (stereo not given) it was 91.73%; in that of `CN1CCN(C(=O)c2cccc(OCc3cscn3)c2)CC1`, -0.311%.
`COCC(=O)N1CCC(O)(CN2CCN(c3ccccc3)CC2)C1` (stereo not given): the “Percent Effect” value is 93.8%.
The figure for `Cc1nc(-c2ccccc2)ccc1C(=O)N1CCn2c(C)nnc2C1` is -4.566%; for `Cc1cc(CN2CCC(c3ccnn3CCO)CC2)no1` it is -5.622%; for `Cn1c(N)nnc1SCC1OCCc2ccccc21` (stereo not given) it is -8.673%.
For `CC(C)(C)OC(=O)N1CCN(S(C)(=O)=O)C2(CCCCC2)C1`, the “Percent Effect” value is given as 138.8%.
The figure for `Cc1cc(=O)n(CC(=O)NC(C)C)c(Nc2ccc(F)c(C)c2)n1` is 119.3%; for `O=C(NC[C@H]1OC[C@@H](NCc2ccccc2)[C@@H]1O)Nc1ccccc1` it is -15.87%.
In the case of `CC(C(=O)Nc1ccnn1C(C)C)N1CCN(Cc2ccccc2)CC1` (stereo not given), the “Percent Effect” value is listed as -23.16%.
On to `CN(C1CCN(c2ccccn2)CC1)S(=O)(=O)c1cccc(F)c1`, for which the “Percent Effect” value amounted to 13.53%.
In the case of `COc1cccc(-c2cc(NCC(=O)O)nc3[nH]ccc23)n1` it was -3.915%.
